Source: PubChem BioAssay
In the library only some 7.5% were active in any assay of this set; here they are far more common.
FMDV inh: blocks foot and mouth disease virus; FMDV antiviral cell-based qHTS; Potency, µM (titrated, usually from 57.9 µM), without a hit: at the highest dose activity change, negative = inhibition, actives largely listed as inhibitors; hit rate 1.2% among 410,000; AID 1159524; calls by dose curve; tested in HEK293T cells; further: read-out not given here; potency means the concentration at half of the fitted maximal effect; nearly all actives have a fitted effect of over 45% in size
HCMV antiviral: human cytomegalovirus inhibition; activity change, negative = inhibition, % at 57.5 µM; HFF cells, HCMV-luciferase reporter, 72 h; hits give low values; hit rate 4.5% among 410,000; in the data active means activity change below about -60%; inconclusive means no clear call, values can overlap the other calls; inactive means above about -39%
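Inhibition of viral replication was scored as loss of reporter luminescence in HFFs infected with HCMV-luciferase (MOI 1 PFU/cell) for 72 h; compounds tested at 2 doses, normalized to buffer and Salinomycin controls.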
FBPA Giardia inh: Giardia lamblia aldolase inhibition; A8B2U2; purified Giardia FBPA; Potency, µM (doses to about 59.6 µM), inactives show top-dose activity, negative = inhibition, usual class: inhibitors; hit rate 0.71% among 290,000; further: potency means the concentration at half of the fitted maximal effect; nearly all actives have a fitted effect of over 55% in size
Target sequence (A8B2U2 whole entry, looked up): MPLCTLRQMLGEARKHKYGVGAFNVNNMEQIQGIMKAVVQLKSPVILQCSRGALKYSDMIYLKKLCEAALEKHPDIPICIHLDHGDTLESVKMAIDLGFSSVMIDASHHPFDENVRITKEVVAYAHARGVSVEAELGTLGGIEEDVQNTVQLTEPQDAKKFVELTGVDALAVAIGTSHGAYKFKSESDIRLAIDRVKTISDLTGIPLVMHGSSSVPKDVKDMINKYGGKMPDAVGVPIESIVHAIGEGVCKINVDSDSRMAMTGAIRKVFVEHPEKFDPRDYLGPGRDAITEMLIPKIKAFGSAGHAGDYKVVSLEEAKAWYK
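40 nM FBPA preincubated 10 min at RT with compound (up to 57.5 uM final), then substrate plus GAPDH/TPI/NAD/arsenate coupling and diaphorase/resazurin added. Fluorescence read after 20 min at RT, 525/598 nm.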
VACV Venus inh: inhibitors of vaccinia virus (Venus reporter); Vaccinia virus Venus reporter expression, fluorescence; Potency, µM (titrated, usually from 36.5 µM), for inactives: at the highest dose activity change, negative = inhibition, hits mostly inhibitors; hit rate 0.46% among 330,000; AID 720580; calls by dose curve; tested in A549 cells; further: potency means the concentration at half of the fitted maximal effect; nearly all actives have a fitted effect of over 30% in size
Vaccinia mCherry: vaccinia inhibition (mCherry reporter); Vaccinia virus mCherry reporter infection, fluorescence; Potency, µM (top dose mostly 36.5 µM), without a hit: top-dose activity change, negative = inhibition, most hits filed as inhibitors; hit rate 0.63% among 310,000; AID 720579; calls by dose curve; tested in A549 cells; further: potency means the concentration at half of the fitted maximal effect; nearly all actives have a fitted effect of over 35% in size
HCV inhibitor: inhibitors of hepatitis C virus infection. Huh7.5.1 HCVcc-Cre infection, luciferase reporter, 44 h. Potency, µM (top dose mostly 41.8 µM), without a hit: at the top dose activity change, negative = inhibition, most hits filed as inhibitors. AID 651820. hit rate 3.4% among 340,000; further: potency means the concentration at half of the fitted maximal effect
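Antiviral activity was scored by luciferase reporter output from cells infected with HCVcc-Cre (~0.5 moi) in presence of compound, 44 h infection period, cells seeded 1,000/well 4 h prior.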
* marks the source's active call; other numbers are inactive results; i = inactive; u = inconclusive; x = no result shown; ! = a repeat was not active; [ ] = dose if it differs, or a comment. Unless noted, the call rests on the fitted dose curve; in most records, active means well fitted curve in the direction sought with a large enough effect; inconclusive means small, poorly fitted or top-dose-only effect, or another doubt; inactive means no such curve, though single readings can be large; an effect the other way counts as inactive or inconclusive. On the % scale 0 is the no-effect control and ±100 the full control effect.

SMILES	FMDV inh	HCMV antiviral	FBPA Giardia inh	VACV Venus inh	Vaccinia mCherry	HCV inhibitor
Cc1ccc(S(N)(=O)=O)cc1NC(=O)c1ccc2c3c(cccc13)CC2	0%	-4	-12%	x	x	-8%
O=C(CCCn1c(=S)[nH]c2cc3c(cc2c1=O)OCO3)NCc1cccc(Cl)c1	-19%	-13	x	x	x	13%
O=[N+]([O-])c1ccc(C[n+]2cc(-c3ccc(Cl)c(Cl)c3)n3c2CCCCC3)cc1	-13%	-16	5%	x	x	4%
O=C(Nc1ccc(N2CCOCC2)cc1)c1cccc(S(=O)(=O)N2CCCC2)c1	-29%	x	-16%	x	x	6.3µM*
CC1=C(C(=O)N2CCCCCC2)CC(CC(=O)NCCc2ccccn2)C(=O)N1CCCN1CCCC1=O (stereo not given)	x	-84*	x	x	x	x
Cn1c(=O)c2c(SCC(=O)N3CCc4ccccc43)nc(-c3cccc(F)c3)nc2n(C)c1=O	-7%	27	x	0%	-9%	x
COc1cc(NC(=O)c2c(-c3ccccc3Cl)noc2C)c2ncccc2c1	-30%	-23	x	-12%	i	u
CCCCSc1nnc2c(n1)OC(c1ccc(C)s1)Nc1ccccc1-2 (stereo not given)	0%	u	x	-16%	-12%	x
O=C(CCl)N(Cc1cc(=O)[nH]c2ccccc12)c1ccccc1	14µM*	-100*	-1%	u	u	u
O=C(Nc1ccc(Cl)cc1Cl)c1cccc(N2C(=O)C=CC2=O)c1	-29%	-73*	x	-25%	i	-8%
COc1ccc(OC)c(CCNC(=O)c2cnn(-c3ccccc3Cl)c2C2CCN(C(=O)OC(C)(C)C)CC2)c1	u	-17	x	-6%	-7%	x
O=C(NCCCn1ccnc1)c1cc(-c2ccc(Cl)cc2)nc2ccccc12	-26%	20	14%	-18%	x	11µM*
CCC(NC(=O)C1CCCC1)c1ccccc1 (stereo not given)	-7%	66	x	-12%	-5%	11%
Cc1ccc(C)c(NS(=O)(=O)c2ccc(-c3cnc(C4CC4)o3)cc2)c1	-16%	-82*	x	x	x	u
O=C(NNC(=S)NC(=O)c1ccccc1[N+](=O)[O-])c1ccccc1	-14%	47	0%	-13%	x	22%
COc1ccc(N(C)S(=O)(=O)c2cccc(C(=O)Nc3ccc(OC)nc3)c2)cc1	x	-68*	-7%	x	x	u
COc1cccc(C(=O)Nc2c(C(=O)NC(C)(C)C)oc3ccccc23)c1	-29%	-15	x	4%	-7%	x
Cc1nnsc1C(=O)N1CCCC(N2CCN(c3cccc(C(F)(F)F)c3)CC2)C1 (stereo not given)	-5%	-61*	x	x	x	-14%
Cc1nc2ccccc2c(=O)n1/N=C/c1ccccc1	x	33	2%	-18%	-3%	5%
Cc1cccc(N(C)S(=O)(=O)c2ccc(-c3cc(C)no3)s2)c1	0%	-74*!	1%	-21%[7.34 µM]	-20%[7.34 µM]	-22%
C=COCCNC(=O)Nc1ccc(Cl)c(Cl)c1	x	-60*	-12%	-15%	-14%	10µM*
CSc1ccc(/C=C2\C=Cc3cc([N+](=O)[O-])ccc32)cc1	x	x	x	-11%	-13%	x
CN1/C(=C\C(=O)C[n+]2ccc(C(=O)c3ccccc3)cc2)C(C)(C)c2ccccc21	-32%	-95*	-11%	u	-17%	u
NNC(=O)CSc1cccc2cccnc12	-3%	30	-17%	-8%	-13%	27%
Cc1ccc(-c2c(C#N)c(N)n3c(nc4ccccc43)c2C#N)cc1	u	-72*	-13%	u	x	u
Cc1cc(=O)oc2cc(OCC(=O)N3c4ccccc4CC3C)ccc12 (stereo not given)	-7%	-4	-3%	u	u	-6%
Cc1cccc(N2CCN(C(=O)c3cccc(-n4c(C)nc5cccnc54)c3)CC2C)c1 (stereo not given)	18µM*	u	x	-21%	-23%	x
CC/C(=N\NC(=S)Nc1cc(C)ccc1C)c1ccc(OC(F)F)cc1	-7%	-26	20%	-16%	-26%	13µM*
Cc1ccccc1Cn1nc(C)c(NC(=O)c2noc3c2CCc2ccccc2-3)c1C	u	-24	-5%	u	u	u
